# Data as given in PubChem BioAssay (EPA / NIEHS).
# Records with an inconclusive call do not appear. The source made the active and inactive calls. Rule for the calls, unless noted: active = hit-call score of the fitted dose curve at least 0.9, where 1 is the maximum; inconclusive = response in the unintended direction; inactive = score below 0.9.
# Key:
# [1] = target: human CYP2D6, CYP2D6 (gene 1565) (UniProt P10635); assay: NVS_ADME_hCYP2D6: NovaScreen (NVS) CYP450-related Enzyme Activity (ADME) Assay for human CYP2D6 (AID 2283107)
# Sequence of human CYP2D6, CYP2D6 (gene 1565) (P10635 whole entry, looked up): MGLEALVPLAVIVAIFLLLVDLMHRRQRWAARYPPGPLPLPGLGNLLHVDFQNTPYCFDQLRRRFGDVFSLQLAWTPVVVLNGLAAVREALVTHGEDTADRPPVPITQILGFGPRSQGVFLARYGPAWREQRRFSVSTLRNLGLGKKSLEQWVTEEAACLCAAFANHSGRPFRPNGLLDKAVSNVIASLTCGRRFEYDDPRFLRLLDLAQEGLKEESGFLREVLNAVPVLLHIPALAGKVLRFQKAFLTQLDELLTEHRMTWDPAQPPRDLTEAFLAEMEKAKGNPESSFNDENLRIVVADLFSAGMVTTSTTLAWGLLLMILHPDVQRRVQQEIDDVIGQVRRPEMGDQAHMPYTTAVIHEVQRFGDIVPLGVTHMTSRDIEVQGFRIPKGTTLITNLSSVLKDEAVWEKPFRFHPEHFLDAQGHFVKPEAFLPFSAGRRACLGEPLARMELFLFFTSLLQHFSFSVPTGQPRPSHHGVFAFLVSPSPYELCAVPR
# How it was run: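 Insect-cell recombinant enzyme + fluorogenic substrate, cell-free; 1 h incubation; fluorescence intensity readout. Acetonitrile = neg. ctrl/baseline. Single-point 10 uM, duplicate; follow-up concentration series.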
# [2] = target: human CYP2C9, CYP2C9 (gene 1559) (UniProt P11712); assay: NVS_ADME_hCYP2C9: NovaScreen (NVS) CYP450-related Enzyme Activity (ADME) Assay for human CYP2C9 (AID 2283108)
# Sequence of human CYP2C9, CYP2C9 (gene 1559) (P11712 whole entry, looked up): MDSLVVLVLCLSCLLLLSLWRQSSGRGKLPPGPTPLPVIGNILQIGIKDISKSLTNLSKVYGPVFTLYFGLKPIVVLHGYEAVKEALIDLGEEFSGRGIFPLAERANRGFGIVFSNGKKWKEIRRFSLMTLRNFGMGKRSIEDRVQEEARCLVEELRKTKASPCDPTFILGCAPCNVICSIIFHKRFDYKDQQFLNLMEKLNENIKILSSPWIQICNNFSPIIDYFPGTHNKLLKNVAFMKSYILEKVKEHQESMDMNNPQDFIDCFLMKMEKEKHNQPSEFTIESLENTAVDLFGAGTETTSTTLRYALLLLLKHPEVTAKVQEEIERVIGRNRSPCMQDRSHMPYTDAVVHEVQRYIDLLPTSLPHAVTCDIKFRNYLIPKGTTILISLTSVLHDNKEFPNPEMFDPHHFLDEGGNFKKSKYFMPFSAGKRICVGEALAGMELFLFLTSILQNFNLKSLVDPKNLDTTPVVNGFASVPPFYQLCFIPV
# How it was run: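 Recombinant human CYP2C9 expressed in SF9 cells, fluorogenic substrate, fluorescence read 0.75 h after dosing. Chemicals first run in duplicate at 10 uM, with actives followed in concentration series; loss of signal versus acetonitrile baseline.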
# [3] = target: Cytochrome P450 2C19 (Homo sapiens) (UniProt P33261); assay: NVS_ADME_hCYP2C19: NovaScreen (NVS) CYP450-related Enzyme Activity (ADME) Assay for human CYP2C19 (AID 2283113);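 for AC50: potency for inhibition seen as loss of fluorescent signal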
# How it was run: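 Fluorescence intensity was measured 1 hour after chemicals were added to insect-cell-derived recombinant CYP2C19 with fluorogenic substrate. Decreased signal versus acetonitrile control was taken as reduced enzyme activity; initial testing used 10 uM in duplicate.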
# [4] = target: rat CYP1A2, Cyp1a2 (gene 24297) (UniProt P04799); assay: NVS_ADME_rCYP1A2: NovaScreen (NVS) CYP450-related Enzyme Activity (ADME) Assay for rat CYP1A2 (AID 2283115)
# Sequence of rat CYP1A2, Cyp1a2 (gene 24297) (P04799 whole entry, looked up): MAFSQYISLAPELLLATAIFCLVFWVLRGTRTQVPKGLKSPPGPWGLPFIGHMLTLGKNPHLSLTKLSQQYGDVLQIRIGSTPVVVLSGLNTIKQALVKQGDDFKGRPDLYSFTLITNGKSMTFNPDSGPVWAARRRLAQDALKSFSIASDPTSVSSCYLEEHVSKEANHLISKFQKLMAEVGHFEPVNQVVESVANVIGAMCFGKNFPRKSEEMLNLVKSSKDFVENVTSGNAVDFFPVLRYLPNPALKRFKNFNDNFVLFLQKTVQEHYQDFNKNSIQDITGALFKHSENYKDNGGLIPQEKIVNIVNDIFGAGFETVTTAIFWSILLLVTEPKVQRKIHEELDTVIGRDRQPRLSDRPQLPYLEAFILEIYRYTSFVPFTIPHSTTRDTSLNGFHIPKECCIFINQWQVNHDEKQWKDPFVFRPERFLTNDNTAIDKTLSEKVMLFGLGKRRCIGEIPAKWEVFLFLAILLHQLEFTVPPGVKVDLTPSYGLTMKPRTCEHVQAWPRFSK
# Method: (§1) NVS_ADME_rCYP1A2 is a biochemical, single-readout assay that uses extracted gene-proteins in a cell-free assay. Measurements were taken 1 hour after chemical dosing in a 96-well plate.NVS_ADME_rCYP1A2 is one of one assay component(s) measured or calculated from the NVS_ADME_rCYP1A2 assay. It is designed to make measurements of enzyme activity, a form of enzyme reporter, as detected with fluorescence intensity signals by Fluorescence technology.Data from the assay component NVS_ADME_rCYP1A2 was analyzed into 1 assay endpoint. This assay endpoint, NVS_ADME_rCYP1A2, was analyzed in the positive analysis fitting direction relative to Acetonitrile as the negative control and baseline of activity. Using a type of enzyme reporter, loss-of-signal activity can be used to understand changes in the enzymatic activity as they relate to the gene Cyp1a2. Furthermore, this assay endpoint can be referred to as a primary readout, because this assay has produced multiple assay endpoints where this one serves a enzymatic activity function. To generalize the intended target to other relatable targets, this assay endpoint is annotated to the cyp intended target family, where the subfamily is xenobiotic metabolism.
# Binding assays used specific radioligands (tritiated, iodinated) with non-radioactive competitive displacement ligands in agonist or antagonist protocols (as indicated) and various reference compounds and inhibitors to titrate specific binding to receptors and transporters. Most enzyme assays (CYPs, kinases, phosphatases, proteases, HDACs) used recombinant protein and specific substrates (fluorescence mostly, some colorimetric and radioactive) and inhibitors, followed by a biochemical separation of substrate and product. All assays for the biochemical HTS were initially run in duplicate at a single concentration (10 uM for CYP450 assays and 25 uM for all others). […] Each assay was run with positive and negative controls, and concurrent controls on every plate. The follow-up (secondary) screen tested active chemical-pairs in concentration series, as well as a few additional assays not tested in the primary screen, some selected negative inactives, and several cases re-run in the concentration series for confirmatory purposes.
# [5] = target: human CYP2J2, CYP2J2 (gene 1573) (UniProt P51589); assay: NVS_ADME_hCYP2J2: NovaScreen (NVS) CYP450-related Enzyme Activity (ADME) Assay for human CYP2J2 (AID 2283106)
# Sequence of human CYP2J2, CYP2J2 (gene 1573) (P51589 whole entry, looked up): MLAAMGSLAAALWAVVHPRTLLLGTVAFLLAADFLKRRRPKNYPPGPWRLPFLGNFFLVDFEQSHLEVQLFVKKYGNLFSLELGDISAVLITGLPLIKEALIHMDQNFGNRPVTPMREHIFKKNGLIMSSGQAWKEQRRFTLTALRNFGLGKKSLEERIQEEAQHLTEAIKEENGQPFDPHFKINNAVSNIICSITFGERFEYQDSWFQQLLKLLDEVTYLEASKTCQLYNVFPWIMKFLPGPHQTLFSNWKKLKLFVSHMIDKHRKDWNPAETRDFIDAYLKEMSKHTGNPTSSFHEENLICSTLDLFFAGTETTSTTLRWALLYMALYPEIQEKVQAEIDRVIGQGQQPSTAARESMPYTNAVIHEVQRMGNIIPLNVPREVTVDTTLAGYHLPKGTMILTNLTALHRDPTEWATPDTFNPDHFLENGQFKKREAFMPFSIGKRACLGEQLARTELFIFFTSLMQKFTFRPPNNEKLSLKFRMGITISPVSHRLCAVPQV
# Method: as §1, with “NVS_ADME_hCYP2J2” for “NVS_ADME_rCYP1A2”, “plate.NVS_ADME_hCYP2J2” for “plate.NVS_ADME_rCYP1A2”, “NVS_ADME_hCYP2J2,” for “NVS_ADME_rCYP1A2,”, “CYP2J2.” for “Cyp1a2.”
# Binding assays used specific radioligands (tritiated, iodinated) with non-radioactive competitive displacement ligands in agonist or antagonist protocols (as indicated) and various reference compounds and inhibitors to titrate specific binding to receptors and transporters. Most enzyme assays (CYPs, kinases, phosphatases, proteases, HDACs) used recombinant protein and specific substrates (fluorescence mostly, some colorimetric and radioactive) and inhibitors, followed by a biochemical separation of substrate and product. All assays for the biochemical HTS were initially run in duplicate at a single concentration (10 uM for CYP450 assays and 25 uM for all others). Assay-chemical combinations meeting a pre-defined threshold (e.g., 30% inhibition and other criteria defined below) were then run in singleton concentration-response format with maximum concentration of 20 uM for CYPs and 50 uM for all others. Each assay was run with positive and negative controls, and concurrent controls on every plate. The follow-up (secondary) screen tested active chemical-pairs in concentration series, as well as a few additional assays not tested in the primary screen, some selected negative inactives, and several cases re-run in the concentration series for confirmatory purposes.
# [6] = target: rat CYP2A1, Cyp2a1 (gene 24894) (UniProt P11711); assay: NVS_ADME_rCYP2A1: NovaScreen (NVS) CYP450-related Enzyme Activity (ADME) Assay for rat CYP2A1 (AID 2283114; active = hit-call score of the fitted dose curve at least 0.9, where 1 is the maximum; inactive = score below 0.9)
# Sequence of rat CYP2A1, Cyp2a1 (gene 24894) (P11711 whole entry, looked up): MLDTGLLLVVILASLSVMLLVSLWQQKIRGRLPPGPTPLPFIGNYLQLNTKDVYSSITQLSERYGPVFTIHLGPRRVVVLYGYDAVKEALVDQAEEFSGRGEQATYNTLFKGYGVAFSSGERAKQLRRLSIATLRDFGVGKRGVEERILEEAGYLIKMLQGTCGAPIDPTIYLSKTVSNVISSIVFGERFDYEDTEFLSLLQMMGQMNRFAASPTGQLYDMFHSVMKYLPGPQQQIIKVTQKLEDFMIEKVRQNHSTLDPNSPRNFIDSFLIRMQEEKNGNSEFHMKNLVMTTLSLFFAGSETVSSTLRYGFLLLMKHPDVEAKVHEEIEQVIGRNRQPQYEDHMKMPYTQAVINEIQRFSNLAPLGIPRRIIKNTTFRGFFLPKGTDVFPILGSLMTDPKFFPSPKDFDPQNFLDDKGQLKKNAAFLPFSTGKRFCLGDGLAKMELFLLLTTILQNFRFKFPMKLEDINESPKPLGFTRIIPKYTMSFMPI
# How it was run: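 Cell-free fluorescence enzyme-activity read on recombinant rat CYP2A1, taken 0.75 h post-dosing. Compounds were screened in duplicate at 10 uM, then hits tested in concentration series (max 20 uM); inhibition scored relative to acetonitrile baseline.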
# [7] = target: rat CYP2A2, Cyp2a2 (gene 24895) (UniProt P15149); assay: NVS_ADME_rCYP2A2: NovaScreen (NVS) CYP450-related Enzyme Activity (ADME) Assay for rat CYP2A2 (AID 2283116)
# Sequence of rat CYP2A2, Cyp2a2 (gene 24895) (P15149 whole entry, looked up): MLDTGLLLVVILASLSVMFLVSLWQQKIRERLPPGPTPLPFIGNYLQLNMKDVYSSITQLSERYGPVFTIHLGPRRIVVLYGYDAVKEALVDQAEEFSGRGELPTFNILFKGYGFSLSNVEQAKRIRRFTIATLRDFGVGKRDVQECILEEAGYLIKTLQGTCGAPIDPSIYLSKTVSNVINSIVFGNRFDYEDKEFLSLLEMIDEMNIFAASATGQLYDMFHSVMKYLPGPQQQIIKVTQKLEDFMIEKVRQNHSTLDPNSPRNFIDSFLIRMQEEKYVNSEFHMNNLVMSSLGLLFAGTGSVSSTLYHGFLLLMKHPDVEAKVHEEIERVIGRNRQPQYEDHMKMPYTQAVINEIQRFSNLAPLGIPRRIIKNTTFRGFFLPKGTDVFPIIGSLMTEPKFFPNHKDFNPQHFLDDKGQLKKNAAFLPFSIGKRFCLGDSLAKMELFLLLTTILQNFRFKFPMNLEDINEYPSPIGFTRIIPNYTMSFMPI
# How it was run: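 Compounds first tested in duplicate at 10 uM, then in singleton concentration series up to 20 uM when over threshold. Activity of the recombinant enzyme read by fluorescence at 0.2 h, normalised to acetonitrile vehicle.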
# [8] = target: human CYP2C8, CYP2C8 (gene 1558) (UniProt P10632); assay: NVS_ADME_hCYP2C8: NovaScreen (NVS) CYP450-related Enzyme Activity (ADME) Assay for human CYP2C8 (AID 2283104; active = hit-call score of the fitted dose curve at least 0.9, where 1 is the maximum; inactive = score below 0.9)
# Sequence of human CYP2C8, CYP2C8 (gene 1558) (P10632 whole entry, looked up): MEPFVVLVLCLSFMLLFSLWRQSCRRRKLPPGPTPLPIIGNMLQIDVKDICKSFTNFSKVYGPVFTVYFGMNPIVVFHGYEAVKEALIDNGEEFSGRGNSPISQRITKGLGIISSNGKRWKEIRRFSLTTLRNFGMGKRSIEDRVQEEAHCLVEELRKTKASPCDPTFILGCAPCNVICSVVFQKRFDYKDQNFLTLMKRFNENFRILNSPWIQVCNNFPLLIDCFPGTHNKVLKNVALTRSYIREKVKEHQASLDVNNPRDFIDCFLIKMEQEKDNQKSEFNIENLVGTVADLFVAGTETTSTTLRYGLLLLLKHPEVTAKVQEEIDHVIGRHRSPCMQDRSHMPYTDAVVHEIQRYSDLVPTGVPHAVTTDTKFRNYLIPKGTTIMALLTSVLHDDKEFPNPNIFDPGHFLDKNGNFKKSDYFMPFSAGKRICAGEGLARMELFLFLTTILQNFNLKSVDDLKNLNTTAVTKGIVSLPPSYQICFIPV
# How it was run: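 Fluorescence readout of substrate turnover by recombinant CYP2C8 after 0.5 h, baseline acetonitrile. Single-concentration duplicate screen at 10 uM preceded singleton concentration series (max 20 uM) for compounds passing the inhibition threshold.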
# [9] = target: Cytochrome P450 3A4 (Homo sapiens) (UniProt P08684); assay: NVS_ADME_hCYP3A4: NovaScreen (NVS) CYP450-related Enzyme Activity (ADME) Assay for human CYP3A4 (AID 2283110)
# Sequence of Cytochrome P450 3A4 (Homo sapiens) (P08684 whole entry, looked up): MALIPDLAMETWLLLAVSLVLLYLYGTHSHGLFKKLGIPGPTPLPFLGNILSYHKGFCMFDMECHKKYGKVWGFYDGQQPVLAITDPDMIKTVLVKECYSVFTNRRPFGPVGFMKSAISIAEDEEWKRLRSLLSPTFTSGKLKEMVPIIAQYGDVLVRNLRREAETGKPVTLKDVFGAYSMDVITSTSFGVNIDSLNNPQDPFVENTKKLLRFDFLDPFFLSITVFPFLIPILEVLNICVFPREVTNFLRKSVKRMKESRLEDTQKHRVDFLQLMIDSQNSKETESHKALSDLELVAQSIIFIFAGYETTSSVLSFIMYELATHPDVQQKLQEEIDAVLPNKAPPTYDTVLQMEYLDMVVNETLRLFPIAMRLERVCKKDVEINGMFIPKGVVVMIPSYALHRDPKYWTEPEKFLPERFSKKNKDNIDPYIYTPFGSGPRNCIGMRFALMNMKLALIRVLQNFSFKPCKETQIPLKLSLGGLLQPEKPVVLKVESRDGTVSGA
# How it was run: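 Recombinant CYP3A4 from insect cells, fluorescence enzyme read-out, 0.33 h after chemical addition. Acetonitrile = negative control/baseline. Primary HTS: 10 uM in duplicate; actives re-tested in concentration series.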
# [10] = target: human CYP4F12, CYP4F12 (gene 66002) (UniProt Q9HCS2); assay: NVS_ADME_hCYP4F12: NovaScreen (NVS) CYP450-related Enzyme Activity (ADME) Assay for human CYP4F12 (AID 2283111)
# Sequence of human CYP4F12, CYP4F12 (gene 66002) (Q9HCS2 whole entry, looked up): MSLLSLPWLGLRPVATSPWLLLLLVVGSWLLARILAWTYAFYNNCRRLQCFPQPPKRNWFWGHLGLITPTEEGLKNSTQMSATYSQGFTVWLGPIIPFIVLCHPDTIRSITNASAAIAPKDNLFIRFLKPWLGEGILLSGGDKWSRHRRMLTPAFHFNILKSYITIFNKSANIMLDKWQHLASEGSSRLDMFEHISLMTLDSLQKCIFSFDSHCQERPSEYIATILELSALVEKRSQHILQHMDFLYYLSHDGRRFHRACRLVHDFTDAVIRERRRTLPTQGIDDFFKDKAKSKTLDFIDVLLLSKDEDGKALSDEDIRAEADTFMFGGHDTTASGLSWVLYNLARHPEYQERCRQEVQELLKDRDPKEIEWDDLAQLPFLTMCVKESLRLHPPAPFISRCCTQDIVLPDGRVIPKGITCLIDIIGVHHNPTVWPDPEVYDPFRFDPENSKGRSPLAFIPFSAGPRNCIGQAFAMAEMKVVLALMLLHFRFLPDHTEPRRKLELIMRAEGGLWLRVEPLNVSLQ
# How it was run: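 Recombinant enzyme with a fluorescent substrate, signal read at 0.5 h post-dose; activity loss analysed relative to acetonitrile. Compounds first run in duplicate at 10 uM, with follow-up concentration-response testing of actives.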
smiles,measurement,setting,value
CC1(C)C(C=C(Cl)Cl)C1C(=O)OC(C#N)c1cccc(Oc2ccccc2)c1 (stereo not drawn),AC50,[1],6070 nM (active)
same,AC50,[2],12800 nM (active)
same,AC50,[3],7550 nM (active)
N#Cc1c[nH]cc1-c1cccc2c1OC(F)(F)O2,outcome,[4],inactive
CCC(C)n1c(=O)[nH]c(C)c(Br)c1=O (stereo not drawn),outcome,[3],inactive
CCCCC(C#N)(Cn1cncn1)c1ccc(Cl)cc1 (stereo not drawn),outcome,[5],inactive
same,outcome,[1],inactive
same,AC50,[2],8720 nM (active)
same,AC50,[3],634 nM (active)
same,AC50,[6],563 nM (active)
same,AC50,[7],238 nM (active)
CCN(CC)c1nc(C)cc(OP(=S)(OC)OC)n1,AC50,[2],7090 nM (active)
same,AC50,[3],773 nM (active)
COP(=S)(OC)Oc1ccc([N+](=O)[O-])c(C)c1,outcome,[8],inactive
same,AC50,[5],612 nM (active)
same,AC50,[1],4590 nM (active)
same,AC50,[3],168 nM (active)
same,AC50,[6],3840 nM (active)
same,outcome,[4],inactive
COC(=O)c1c(C(F)F)nc(C(F)(F)F)c(C2=NCCS2)c1CC(C)C,AC50,[3],1270 nM (active)
CCCCOCN(C(=O)CCl)c1c(CC)cccc1CC,AC50,[2],5520 nM (active)
same,AC50,[9],9740 nM (active)
same,AC50,[3],1280 nM (active)
COC(=O)N(C(=O)N1CO[C@@]2(C(=O)OC)Cc3cc(Cl)ccc3C2=N1)c1ccc(OC(F)(F)F)cc1,outcome,[2],inactive
same,AC50,[3],102 nM (active)
CO/N=C(/C1=NOCCO1)c1ccccc1Oc1ncnc(Oc2ccccc2Cl)c1F,AC50,[3],1410 nM (active)
same,AC50,[6],1570 nM (active)
CSC(=O)c1c(C(F)F)nc(C(F)(F)F)c(C(=O)SC)c1CC(C)C,AC50,[1],6580 nM (active)
same,AC50,[3],7010 nM (active)
Cc1c(COC(=O)[C@@H]2[C@H](/C=C(\Cl)C(F)(F)F)C2(C)C)cccc1-c1ccccc1,AC50,[3],12900 nM (active)
same,outcome,[7],inactive
CC(C)NC(=O)N1CC(=O)N(c2cc(Cl)cc(Cl)c2)C1=O,AC50,[2],4010 nM (active)
same,AC50,[3],2060 nM (active)
same,outcome,[4],inactive
CS(=O)(=O)c1cc(C(F)(F)F)ccc1C(=O)c1cnoc1C1CC1,outcome,[1],inactive
COCc1cnc(C2=NC(C)(C(C)C)C(=O)N2)c(C(=O)O)c1 (stereo not drawn),AC50,[5],3830 nM (active)
CC1(C)C(C(=O)OC(C#N)c2cccc(Oc3ccccc3)c2)C1(C)C (stereo not drawn),outcome,[2],inactive
same,AC50,[3],13800 nM (active)
CC(C)C1(C)N=C(c2ncccc2C(=O)O)NC1=O (stereo not drawn),outcome,[2],inactive
same,AC50,[7],6920 nM (active)
CCCCC(O)(Cn1cncn1)c1ccc(Cl)cc1Cl (stereo not drawn),AC50,[2],554 nM (active)
same,AC50,[10],2520 nM (active)
same,AC50,[3],426 nM (active)
same,AC50,[6],1300 nM (active)
same,AC50,[7],12.6 nM (active)
CCOP(=O)(OCC)Oc1nc(Cl)c(Cl)cc1Cl,AC50,[3],4090 nM (active)
same,outcome,[4],inactive
CCOC(=O)C(C)OC(=O)c1cc(Oc2ccc(C(F)(F)F)cc2Cl)ccc1[N+](=O)[O-] (stereo not drawn),outcome,[1],inactive
same,AC50,[3],4010 nM (active)
N#CN=C1SCCN1Cc1ccc(Cl)nc1,outcome,[1],inactive
CC1(C)CCC(=Cc2ccc(Cl)cc2)C1(O)Cn1cncn1 (stereo not drawn),AC50,[2],289 nM (active)
same,AC50,[3],252 nM (active)
same,AC50,[6],1110 nM (active)
same,AC50,[7],299 nM (active)
Cc1ccc(N=CN(C)C=Nc2ccc(C)cc2C)c(C)c1,outcome,[1],inactive
same,AC50,[3],5270 nM (active)
O=C(Nc1ccccc1-c1ccc(Cl)cc1)c1cccnc1Cl,AC50,[3],661 nM (active)
Cn1c(-c2ccccc2)cc(-c2ccccc2)[n+]1C,AC50,[1],5060 nM (active)
OC(c1ccc(Cl)cc1)(c1ccc(Cl)cc1)C(Cl)(Cl)Cl,outcome,[9],inactive
same,AC50,[3],806 nM (active)
CC(C)=CC1C(C(=O)OCc2coc(Cc3ccccc3)c2)C1(C)C (stereo not drawn),AC50,[2],5840 nM (active)
same,AC50,[3],8700 nM (active)
CCN(CC)C(=O)C(C)Oc1cccc2ccccc12 (stereo not drawn),AC50,[2],4540 nM (active)
same,AC50,[3],1150 nM (active)
same,AC50,[7],5890 nM (active)
CC(C)Oc1cccc(NC(=O)c2ccccc2C(F)(F)F)c1,AC50,[2],3190 nM (active)
same,AC50,[3],4900 nM (active)
same,outcome,[6],inactive
CCCN(CC)CC1COC2(CCC(C(C)(C)C)CC2)O1 (stereo not drawn),outcome,[2],inactive
same,outcome,[7],inactive
CCNP(=S)(OC)O/C(C)=C/C(=O)OC(C)C (stereo not drawn),AC50,[5],1330 nM (active)
same,AC50,[1],7620 nM (active)
same,AC50,[2],1790 nM (active)
same,AC50,[3],107 nM (active)
same,AC50,[7],6860 nM (active)
COc1ccc(-c2ccccc2)cc1NNC(=O)OC(C)C,AC50,[5],407 nM (active)
same,outcome,[1],inactive
same,AC50,[2],1070 nM (active)
same,AC50,[3],447 nM (active)
CCOc1cc(C(C)(C)C)ccc1C1COC(c2c(F)cccc2F)=N1 (stereo not drawn),AC50,[3],7620 nM (active)
same,AC50,[7],1150 nM (active)
COC(=O)NC(=S)Nc1ccccc1NC(=S)NC(=O)OC,AC50,[3],10000 nM (active)
COP(=O)(OC)O/C(C)=C/C(=O)N(C)C,outcome,[3],inactive
